Screens deposited in PubChem BioAssay by National Center for Advancing Translational Sciences (NCATS).
Pol kappa inh: blocks human DNA polymerase kappa activity; purified Pol kappa, fluorescent DNA synthesis assay, 10 min; Potency, µM (doses to about 107 µM), hits mostly inhibitors; 400,000 compounds, 0.53% hits; AID 588579
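First, compounds were pin-transferred onto 10 nM Pol kappa. After 15 min at room temperature, substrate was added to 50 nM final. Fluorescence was then measured kinetically at 0 and 10 min.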
POLI inh: DNA polymerase iota (human) inhibition. Q9UNA4. Pol iota fluorescent replication assay, 10 min. Potency, µM (top dose mostly 115 µM), hits mostly inhibitors. 390,000 compounds, 1% hits
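Fluorescent replication assay read twice, at 0 min and 10 min after adding 50 nM (final) substrate. Enzyme (10 nM) and compounds were first incubated 15 min at room temperature; enzyme-free buffer wells were negative controls.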
Pol beta inh: blocks human DNA polymerase beta activity; AID 485314; P06746; Pol beta primer extension/strand displacement, fluorescence kinetic; Potency, µM (titrated, usually from 114 µM), usual class: inhibitors; 340,000 compounds, 1.3% hits
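Pol beta (10 nM) and compounds were preincubated 15 min at room temperature, then 50 nM substrate (final) started primer extension/strand displacement. Reads were taken at 0 and 10 min; concentration-response data were fitted to a four-parameter Hill equation.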
Pol eta inh: DNA polymerase eta (human) inhibition. Q9Y253. Potency, µM (doses to about 114 µM), usual class: inhibitors. recombinant Pol eta, fluorescent DNA replication assay. 390,000 compounds, 1.2% hits
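Fluorescent replication assay: 50 nM final substrate added after a 15 min room-temperature compound preincubation with 10 nM enzyme. Signal taken at 0 min and again at 10 min.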
FEN1 inh-1: inhibitors of human flap endonuclease 1; P39748; Recombinant FEN1 flap cleavage, fluorescence, 15 min; Potency, µM (series often up to 114 µM), most hits filed as inhibitors; 390,000 compounds, 0.35% hits; note: nearly all actives have a fitted effect of over 65% in size
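Quantitative HTS format: each compound was titrated, incubated with 10 nM nuclease for 15 min at room temperature, then challenged with flap substrate at 50 nM final. Signal change over 15 min gave concentration–effect curves.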
WRN inhibitor: inhibitors of human WRN helicase; WRN helicase unwinding, fluorescent forked duplex, kinetic; Potency, µM (doses to about 114 µM), most hits filed as inhibitors; 360,000 compounds, 0.46% hits; Q14191; note: nearly all actives have a fitted effect of over 55% in size
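Kinetic fluorescence helicase assay: unwinding of a quenched forked DNA duplex (100 nM final) with 2 mM ATP final raises red fluorescence (525/598 nm). Compounds sat 15 min at room temperature with 20 nM WRN beforehand.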
FEN1 inh-2: confirmation of human FEN1 inhibitors | shares compounds with FEN1 inh-1 | FEN1 flap cleavage, TAMRA/BHQ2 fluorogenic DNA substrate | Potency, µM, hits mostly inhibitors | 880 compounds, 79% hits; note: nearly all actives have a fitted effect of over 60% in size
Numbers stand for hits; 0 = inactive; ? = inconclusive; - = no result given; [ ] = remark or other dose. This is a sample that favours compounds with a hit; in the whole collection about 2.4% have one here. Calls come from the whole dose curve; as a rule, active = well fitted curve in the direction sought with a large enough effect; inconclusive = small, poorly fitted or top-dose-only effect, or another doubt; inactive = no such curve, though single readings can be large; an effect the other way counts as inactive or inconclusive.

SMILES | Pol kappa inh | POLI inh | Pol beta inh | Pol eta inh | FEN1 inh-1 | WRN inhibitor | FEN1 inh-2
Cc1ccc(-c2nc(-c3cc4cccc(OCc5ccc(F)cc5)c4oc3=O)no2)cc1 | 0 | 0 | ? | 0 | 0 | - | -
CN(C)CCNc1ncnc2ccc(-c3ccc4c(c3)OCO4)cc12 | - | - | - | - | - | - | 30
CCCOc1ccc(C(=O)Nc2ccc(S(=O)(=O)Nc3onc(C)c3C)cc2)cc1 | 0 | ? | 0 | 0 | 0 | 0 | -
Cc1cccc(NC(=O)COC(=O)c2ccc([N+](=O)[O-])o2)c1C | 0 | 0 | 0 | 0 | ? | 0 | 21.3
CCCS(=O)(=O)NC(=O)C1(C)CCN(C(=O)c2cc(C)on2)C1 (configuration not stated) | - | - | - | - | - | 0 | -
CCOc1ccc(CNC(=O)C2CCN(c3nnc(C)c4c(C)n(-c5ccc(C)cc5)nc34)CC2)cc1 | 0 | ? | 7.94µM | ? | ? | 0[11.6 µM] | ?
O=C(COC(=O)c1ccc([N+](=O)[O-])o1)Nc1cccc(S(=O)(=O)N2CCOCC2)c1 | 0 | 0 | 0 | 0 | 28.2µM | 0 | 19
CN(C)S(=O)(=O)c1cccc(NC(=O)COC(=O)c2ccc([N+](=O)[O-])o2)c1 | 0 | 0 | 0 | ? | 50.1µM | 0 | 19
CCCc1nnc(NC(=O)Cc2coc3ccc(C)cc23)s1 | 0 | 0 | 0 | 0 | 0 | - | -
Oc1ccccc1Oc1ncc(Br)c(N2CCOCC2)n1 | 0 | 0 | 0 | 0 | 0 | 0 | -
Cc1cc(C(=O)O)ccc1-n1c(C)cc(C=C2C(=O)c3ccccc3C2=O)c1C | 0 | ? | 0 | ? | 0 | 0[11.6 µM] | -
CCC(=O)N/C(N)=N/c1nc(C)c2cc(OC)ccc2n1 | 0 | 0 | 0 | 0 | 79µM | 0 | ?
CCN(CC)CCCNC(=O)c1cc2c(Cl)nc3ccccc3c2s1 | 0 | 0 | 0 | 0 | 45µM | 0 | 67
CCOC(=O)C1=C(CN(CC)Cc2ccccc2)NC(=O)NC1c1ccc(Cl)cc1 (configuration not stated) | 0 | 0 | 0 | 0 | 0 | - | -
CCc1ccccc1N(C)C(=O)c1cn(-c2cccc(OC)c2)c(=O)c2ccccc12 | 0 | 0 | 0 | 0 | 0 | - | -
N#C/C(=C\c1ccco1)c1nc2ccccc2s1 | 0 | 0 | 0 | 0 | 0 | 0 | -
Cc1cc(/C=C(\C#N)C(=O)Nc2ccccc2)c(C)n1-c1cccnc1 | 0 | 0 | 0 | 0 | 0 | 0 | -
O=c1cc(-c2ccc(O)cc2)oc2c([C@@H]3O[C@H](CO)[C@@H](O)[C@H](O)[C@H]3O)c(O)c([C@@H]3O[C@H](CO)[C@@H](O)[C@H](O)[C@H]3O)c(O)c12 | 0 | 0 | 0 | 0 | 0 | 0 | -
O=C(OCC(=O)N1CCc2ccccc21)c1ccc([N+](=O)[O-])o1 | 0 | ? | - | ? | ? | 0 | 8.5
COc1ccc2cc(CNCCOCCOCCNCc3ccc4cc(OC)ccc4c3)ccc2c1 | 0 | 0 | - | 0 | 40µM | ? | 38
